# This is a sample that favours compounds with a hit; in the whole collection about 11% have one here.
# NPSR antagonist: antagonists of human neuropeptide S receptor cAMP signaling; CHO-NPSR cells, cAMP TR-FRET, antagonist mode; Potency, µM (titrated, usually from 38.3 µM), for the others: at the highest dose activity change, negative = inhibition, usual class: inhibitors; 1% of 220,000 active; further: potency means the concentration at half of the fitted maximal effect; on the % scale 0 is the no-effect control and ±100 the full control effect; nearly all actives have a fitted effect of over 50% in size
# HPGD inh: HPGD (human) dehydrogenase inhibition | Potency, µM, for the others: top-dose activity change, negative = inhibition, most hits filed as inhibitors | P15428 | 4.3% of 150,000 active | purified HPGD, NADH fluorescence kinetic, PGE2 substrate | AID 894; active means well fitted inhibition curve with a large enough effect, not every such curve was filed as active; inconclusive means small, poorly fitted or top-dose-only effect, or another doubt; inactive means no such curve, though single readings can be large or run the other way; further: potency means the concentration at half of the fitted maximal effect; on the % scale 0 is the no-effect control and ±100 the full control effect
#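 NADH formation kinetics: reaction with 30 uM PGE2 and 1 mM NAD+ (final), 20 nM enzyme, Tris-HCl pH 8 with Tween 20, after 15 min compound preincubation at room temperature. Fluorescence change, last versus first of five reads.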
# ALDH1A1 inh-1: ALDH1A1 (human) enzyme inhibition; Purified ALDH1A1, NADH fluorescence, propionaldehyde substrate; Potency, µM (top dose mostly 75.3 µM), without a hit: top-dose activity, negative = inhibition, usual class: inhibitors; 7.3% of 220,000 active; active means well fitted inhibition curve with a large enough effect, not every such curve was filed as active; inconclusive means small, poorly fitted or top-dose-only effect, or another doubt; inactive means no such curve, though single readings can be large or run the other way;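 further: potency means the concentration at half of the fitted maximal effect; plate controls were no enzyme wells and a reference inhibitor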
# Target sequence (P00352 whole entry, looked up): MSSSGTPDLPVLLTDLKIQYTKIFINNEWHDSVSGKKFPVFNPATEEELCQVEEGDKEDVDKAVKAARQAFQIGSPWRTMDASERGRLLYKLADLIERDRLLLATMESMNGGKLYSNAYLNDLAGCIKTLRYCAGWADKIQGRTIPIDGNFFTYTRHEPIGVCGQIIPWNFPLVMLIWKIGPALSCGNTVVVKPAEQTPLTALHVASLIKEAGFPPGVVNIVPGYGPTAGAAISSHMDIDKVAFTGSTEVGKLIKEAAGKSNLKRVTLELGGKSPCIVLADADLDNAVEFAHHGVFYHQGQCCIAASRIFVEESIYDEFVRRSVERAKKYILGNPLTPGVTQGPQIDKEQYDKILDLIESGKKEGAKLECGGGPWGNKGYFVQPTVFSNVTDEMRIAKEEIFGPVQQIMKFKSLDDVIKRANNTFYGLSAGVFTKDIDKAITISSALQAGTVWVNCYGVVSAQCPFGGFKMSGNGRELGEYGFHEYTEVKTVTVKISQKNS
# PNC assembly inh: inhibitors of perinucleolar compartment assembly; 3.1% of 140,000 active; PC3M PTB-GFP, PNC prevalence imaging, 16 h; stronger effect = lower value; activity change (PNC), negative = inhibition, % at 10 µM; AID 2417;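 active means readout at or below -70, meaning at least 70% loss of cells showing the perinucleolar compartment, a nuclear body marking cancer cells; inconclusive means readout between -30 and a set limit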;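 further: plate controls were DMSO wells for no effect and camptothecin positive control wells for full effect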
#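 Read-out is percentage of cells bearing a perinucleolar compartment, from automated 20x imaging of fixed, Hoechst-stained PC3M PTB-GFP cells. Cells were seeded 4 h, then exposed 16 h to compound (23 nl of library stock) in duplicate plates.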
# IMPase Li cell: IMPase inhibition in cells with lithium potentiation. CHO-M1 cells, IP1 TR-FRET (IP-One), carbachol + lithium. Potency, µM (titrated, usually from 59.4 µM), for inactives: at the highest dose activity, negative = IMPase inhibition, hits mostly inhibitors. 0.35% of 210,000 active;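 further: IP1 builds up when IMPase is blocked and the TR-FRET signal falls; potency means the concentration at half of the fitted maximal effect; plate controls were basal vehicle for no effect and high inhibitor control for full effect; nearly all actives have a fitted effect of over 50% in size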
#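 Readout is a homogeneous TR-FRET IP1 immunoassay (Ex 320, Em 665 and 620), where raised cytosolic IP1 lowers signal. Cells were CHO-M1 treated 30 min at 37C with test compounds plus a little lithium; AC50 values came from Hill-equation fitting.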
# IMPase cell inh: IMPase inhibition in cells. CHO-M1 cells, IP1 accumulation, HTRF TR-FRET ratio. inhibition (IP1 accumulation), % at 46.1 µM. 120,000 tested, under 10 active. AID 901; active means well fitted curve in the direction sought with a large enough effect in the signal ratio, not every such curve was filed as active; inconclusive means small, poorly fitted or top-dose-only effect, or a change in a side signal; inactive means no such curve, though single readings can be large or run the other way; the % refers to the signal ratio;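 further: cells stimulated with carbachol in lithium chloride buffer; plate controls were DMSO basal wells for no effect and reference inhibitor wells for full effect; higher means more IMPase inhibition seen as more IP1 and lower FRET ratio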
# Target sequence (P97697 whole entry, looked up): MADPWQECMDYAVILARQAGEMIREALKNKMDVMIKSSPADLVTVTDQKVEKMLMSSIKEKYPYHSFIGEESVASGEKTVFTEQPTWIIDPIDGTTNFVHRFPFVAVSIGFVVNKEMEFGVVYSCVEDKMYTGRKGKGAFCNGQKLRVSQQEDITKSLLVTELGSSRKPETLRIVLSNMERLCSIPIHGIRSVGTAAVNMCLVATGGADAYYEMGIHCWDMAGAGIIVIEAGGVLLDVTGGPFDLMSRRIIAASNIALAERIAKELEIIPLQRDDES
#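 CHO-M1 cells (CHO stably expressing M1 receptor), compound up to 46 uM final, stimulated with carbachol (50 uM as added) in buffer with 50mM LiCl, pH 7.4, 30 min at 37C. Cytosolic IP1 read by TR-FRET; AC50 from Hill fits.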
# ALDH1A1 inh-2: Confirms inhibition of human ALDH1A1 with counterscreen. shares compounds with ALDH1A1 inh-1. purified ALDH1A1, NADH fluorescence, propionaldehyde/NAD+. Potency, µM (titrated, usually from 57.1 µM), for inactives: top-dose activity change, negative = inhibition, most hits filed as inhibitors. 90% of 90 active. AID 493210; calls by dose curve
# * = called active by the depositor; ? = inconclusive; . = not tested or not shown; [ ] = another dose, or the depositor's remark. Unless noted, the call rests on the fitted dose curve; in most records, active means well fitted curve in the direction sought with a large enough effect; inconclusive means small, poorly fitted or top-dose-only effect, or another doubt; inactive means no such curve, though single readings can be large; an effect the other way counts as inactive or inconclusive.
SMILES,NPSR antagonist,HPGD inh,ALDH1A1 inh-1,PNC assembly inh,IMPase Li cell,IMPase cell inh,ALDH1A1 inh-2
Cc1cccc(Cn2c(N3CCCCC3C)nc3c2c(=O)[nH]c(=O)n3C)c1 (centres undefined),-11.2%[46.1 µM],-19.1%,0.282µM*,80.0,21.2%,-5.9,0.251µM*
COc1ccc(-n2c(Cc3cccs3)nnc2SCC(=O)Nc2ccc3c(c2)OCCO3)cc1,?,-2.2%,2µM*,9.2,0.2%[38.3 µM],4.1,0.562µM*
O=C(NC(=S)NC1CCCC1)c1ccccc1Br,-10.4%,-5.0%,?,47.3,-9.0%,.,.
CC(=O)Nc1ccccc1OCC(=O)c1ccc2c(c1)OCO2,-7.6%[46.1 µM],.,3.3%,8.7,.,7.0,.
O=C(CCNc1ccc(Cc2ccncc2)cc1)c1cccc([N+](=O)[O-])c1,-1.2%,.,0.398µM*,.,17.2%,.,0.501µM*
CO/N=C(\C(=O)NC1C(=O)N2C(C(=O)OCOC(=O)C(C)(C)C)=C(/C=C\c3scnc3C)CSC12)c1csc(N)n1 (centres undefined),.,?,0.355µM*,.,-19.5%,.,0.794µM*
CC(CC(=O)Nc1ncc([N+](=O)[O-])s1)c1ccccc1 (centres undefined),?,.,?,.,16.8%,.,.
O=C(CCNc1ccccc1)c1ccc2c(c1)OCO2,-19.9%[46.1 µM],-18.0%,0.891µM*,-1.1,17.2%[38.3 µM],10.7,2.24µM*
O=[N+]([O-])c1ccc2c(c1)ncn2-c1ccccc1,-4.9%,-24.4%,?,?,-0.4%,.,.
CC1=CC(=C2N=C(c3ccccc3)OC2=O)C=C(C)O1,-28.0%[46.1 µM],-1.9%,-1.4%,-7.2,17.9%[38.3 µM],-4.4,.
O=C1C=CC(=O)C2=C1C1c3ccccc3C2c2ccccc21,.,1.12µM*,0.708µM*,.,14.5%,.,0.562µM*
Cc1cc(NC(=O)CSc2ccc3ccccc3c2)no1,1.9%[46.1 µM],-25.9%,?,-23.5,3.9%[38.3 µM],0.8,.
COCCN(C(=O)Cc1cccs1)C(C(=O)NCc1ccc(OC)cc1)c1ccc(C(C)C)cc1 (centres undefined),?,-22.7%,0.282µM*,32.5,40.1%[38.3 µM],8.2[1.84 µM],0.251µM*
CC1CCN(Cc2nc3c(c(=O)n(C)c(=O)n3C)n2CCCc2ccccc2)CC1,-13.3%[46.1 µM],-4.5%,0.631µM*,-27.6,19.5%[38.3 µM],-25.8,0.501µM*
CCOC(=O)c1csc(-c2sccc2Br)n1,?,.,-0.6%,.,.,.,.
CS(=O)(=O)c1ccc(Cn2c3c(c4cc(F)cc(F)c42)CCC[C@H]3CC(=O)O)cc1,.,34.1%,0.112µM*,.,12.2%,-3.3,0.355µM*
COc1ccc(OC)c(-n2nnnc2SCC(=O)Nc2nc(C)c(C)s2)c1,-0.7%[46.1 µM],-13.5%,?,7.5,?,-0.8,1.78µM*
Cc1ccc(S(=O)(=O)/C=C/C#N)cc1,.,.,0.0562µM*,.,-4.0%,.,0.0631µM*
C[N+](C)(C)CCC(=O)c1cccc2ccccc12,31.6µM*,14.1µM*,0.0708µM*,.,24.0%,5.1,0.0355µM*
O=C(CCN1C(=O)COc2ccccc21)N1CCN(c2ccccn2)CC1,-6.9%[46.1 µM],-15.0%,?,55.2,3.1%[38.3 µM],12.9,.
CCc1cccc(C)c1NC(=O)COC(=O)CNS(=O)(=O)/C=C/c1ccccc1,19.0%,1.0%,?,-21.4,6.1%,.,.
CC1=CC(C)(C)N(C(=O)CN2C(=O)c3ccccc3C2=O)c2ccccc21,-18.9%[46.1 µM],-10.3%,?,-3.1,0.8%,2.7,.
O=C(CSc1nnc(-c2ccncc2)n1CC1CCCO1)NCc1ccccc1 (centres undefined),-12.2%[46.1 µM],2.0%,-0.7%,-17.7,-4.0%[38.3 µM],?,.
COC(=O)c1c(NC(=O)C2CCC2)sc(C(=O)N(C)C)c1C,-5.6%[46.1 µM],-3.4%,-3.7%,?,-2.7%,24.4,.
CCOc1cc(C2NN=C(c3ccccc3)S2)ccc1OCc1ccc(F)cc1 (centres undefined),-13.7%[46.1 µM],?,?,51.7,17.0%[38.3 µM],-1.5,.
SMILES,NPSR antagonist,HPGD inh,ALDH1A1 inh-1,PNC assembly inh,IMPase Li cell,IMPase cell inh,ALDH1A1 inh-2
CCOC(=O)C1CCCN(Cc2ccccc2C)C1 (centres undefined),-17.9%[46.1 µM],6.6%,?,-2.2,23.2%[38.3 µM],11.6,.
C[C@H](Cc1ccc(O)c(O)c1)[C@@H](C)Cc1ccc(O)c(O)c1,-29.6%[46.1 µM],3.16µM*,0.159µM*,.,30.9%,9.2,2.24µM*
CC(C)N(C(=O)CN1C(=O)C(=O)c2ccccc21)c1ccccc1,-1.4%,.,0.0282µM*,.,8.2%,.,0.0355µM*
COc1cc(NC(=O)CN2CCN(S(=O)(=O)c3ccc(C(C)C)cc3)CC2)cc(OC)c1,?,-14.2%,2.24µM*,-14.7,35.2%[38.3 µM],2.9,3.16µM*
CCCCCSc1nc2c(c(=O)[nH]c(=O)n2C)n1CCc1ccccc1,7.7%[46.1 µM],-17.2%,0.708µM*,?,16.4%[38.3 µM],1.8,1.26µM*
O=C(c1ccc(S(=O)(=O)NCc2ccco2)cc1)N1CCN(Cc2ccc3c(c2)OCO3)CC1,-19.7%,.,17.8%,.,3.8%,.,.
COc1cc(C(=O)NC(CCSC)C(=O)OCc2cc([N+](=O)[O-])cc3c2OCOC3)cc(OC)c1OC (centres undefined),-16.0%,.,?,.,5.2%,.,.
COc1cccc(CNC(=O)CCS(=O)(=O)c2cccc3nonc23)c1,-6.9%[46.1 µM],-3.9%,?,32.7,-3.7%[38.3 µM],-4.0,.
CCCCOc1ccc(C(=O)CCN2CCCCC2)cc1,12.5%,-20.1%,0.0447µM*,-22.7,14.0%,?,0.794µM*
NNC(=O)Nc1cccc(C(F)(F)F)c1,-1.4%,.,?,.,-4.6%,.,.
COc1ccc(S(=O)(=O)n2ccc(C(C)Oc3ccc(-c4ccccc4)c(F)c3)n2)cc1 (centres undefined),-16.4%[46.1 µM],-13.9%,8.2%,?,26.5%[38.3 µM],-8.3[1.84 µM],.
COc1ccc(C(=O)CCNc2ccc3c(c2)OCCO3)cc1,-5.3%,.,0.316µM*,.,11.1%,.,3.98µM*
O=C(/C=C/c1ccccc1)NCCSCc1ccc(Cl)cc1,-10.3%,-11.0%,-0.2%,-5.0,6.3%,.,.
O=C(CSc1nnnn1-c1ccccc1Cl)Nc1ccc2c(c1)OCCO2,?,-5.8%,0.224µM*,-14.8,30.7%[38.3 µM],?,0.251µM*
Nc1nc(CSc2ncn(-c3ccccc3)n2)cs1,-0.2%[46.1 µM],-14.3%,-10.1%,?,32.8%[38.3 µM],0.6,.
COC(=O)c1ccsc1NC(=O)CSc1nnnn1-c1ccccc1SC,-16.9%[46.1 µM],-24.5%,0.126µM*,25.2,0.3%[38.3 µM],6.8,0.316µM*
Cc1ccc(S(=O)(=O)N[C@@H](Cc2ccccc2)C(=O)CCl)cc1,20µM*,20µM*,0.794µM*,11.7,34.7%,9.7,0.447µM*
O=C(CC1(O)C(=O)N(Cc2ccccc2)c2ccccc21)c1ccncc1 (centres undefined),16.5%[46.1 µM],-20.1%,0.0708µM*,6.4,19.8%[38.3 µM],-7.0,0.251µM*
Cc1ccc(/C=C/C(=O)NCc2ccc3c(c2)OCO3)o1,-4.7%,?,?,-18.8,12.1%,.,.
